This note sets out measurements from the supplement of paper PMC12494721.

Structures are written as SMILES. Where a name gives a salt, the structure may show the parent alone.

Holding throughout (settings): incubation time: 27 h, anaerobic, 37 °C
Test [1] deals with Clostridium sporogenes DSM 1664. Nature of the test: growth (OD595) fold change vs plate DMSO controls (fold change (ratio)); higher = more growth. Put shortly:
(§1)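 To obtain OD, 595 nm absorbance readings were blank-subtracted, corrected for compound background using 20 µM compound solutions in water, and multiplied by a calibration factor of 5. They came from 96-well mGAM cultures grown anaerobically for 27 h at 37 °C and shaken before reading. Growth is the fold change relative to the median of plate DMSO controls. Two biological replicates were averaged, and fold changes above 1.5 were set to NA.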

Test [2] has as its system Escherichia coli IAI1. The test is described as above. The procedure, abridged: as §1
Test [3] concerns Klebsiella aerogenes DSM 30053. Described as above. The procedure, abridged:
as §1

Test [4] concerns Ruminococcus gnavus DSM 108212. The description is as above. The procedure, abridged:
as §1

Test [5] has as its system Klebsiella aerogenes DSM 30053. The experiment in a line: fold change of Histamine concentration vs plate DMSO controls (fold change (ratio)); higher = more amine produced, active = hit call of the paper (significant change in both replicates, either direction). The procedure, abridged:
(§2)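 Each value is the fold change relative to DMSO-only wells on the same plate. Four gut bacterial strains were grown anaerobically in mGAM at 37 °C for 27 h in 80 µL wells, starting at OD 0.1 before a 1:1 dilution, with compounds at 20 µM final (sweeteners 50 µM). Whole cultures were extracted with cold acetonitrile/methanol containing 0.1% formic acid, centrifuged, and amines were quantified by LC–triple-quadrupole MS (dynamic MRM) against external calibration curves with within-batch drift correction. Values are means of 2 biological replicates.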

In test [6] the test system is Clostridium sporogenes DSM 1664. The experiment in a line: fold change of Tryptamine concentration vs plate DMSO controls (fold change (ratio)); higher = more amine produced, active = hit call of the paper (significant change in both replicates, either direction). The procedure, abridged:
as §2

Test [7] concerns Ruminococcus gnavus DSM 108212. The description is as above. The procedure, abridged:
as §2

For test [8], the system named is Escherichia coli IAI1. Nature of the test: fold change of Putrescine concentration vs plate DMSO controls (fold change (ratio)); higher = more amine produced, active = hit call of the paper (significant change in both replicates, either direction). Put shortly: as §2
Test [9] deals with Klebsiella aerogenes DSM 30053. Described as above. The procedure, abridged:
as §2

For test [10], the system named is Escherichia coli IAI1. The experiment in a line: fold change of Cadaverine concentration vs plate DMSO controls (fold change (ratio)); higher = more amine produced, active = hit call of the paper (significant change in both replicates, either direction). Put shortly: as §2
The test system of test [11] is Klebsiella aerogenes DSM 30053. Described as above. The procedure, abridged: as §2
In test [12] the test system is Ruminococcus gnavus DSM 108212. Nature of the test: fold change of 2-Phenylethylamine concentration vs plate DMSO controls (fold change (ratio)); higher = more amine produced, active = hit call of the paper (significant change in both replicates, either direction). Put shortly: as §2

With `CN(C)C(=O)COC(=O)Cc1ccc(OC(=O)c2ccc(NC(=N)N)cc2)cc1` [Camostat mesylate] (20 µM), the growth is 1.07 in test [1], 1.01 in the test with Escherichia coli IAI1 [2], 1.04 in test [3] and 0.958 in test [4]. Besides, the “fold change of Histamine concentration” value in [5] was 0.897 (inactive). Moreover, the “fold change of Tryptamine concentration” value is 1.01 (inactive) in test [6] and 0.982 (inactive) in test [7]. In addition, the “fold change of Putrescine concentration” value (in the test with Escherichia coli IAI1 [8]; in test [9]) was 1.02 (inactive) each time. For the same compound, the “fold change of Cadaverine concentration” value (in the test with Escherichia coli IAI1 [10]; in test [11]) was 1.02 (inactive) throughout. For the same compound, in test [12], the “fold change of 2-Phenylethylamine concentration” value is 0.999 (inactive).
With `COc1ccc2c(c1)C(=O)N(CCc1ccc(S(=O)(=O)NC(=O)NC3CCCCC3)cc1)C(=O)C2(C)C` [Gliquidone] (20 µM), the growth was found to be 0.999 in [1], 1.05 with Escherichia coli IAI1 [2], 0.984 in test [3] and 0.999 in test [4]. In addition, in test [5], the “fold change of Histamine concentration” value was 1.04 (inactive). The “fold change of Tryptamine concentration” value in [6] was 0.929 (inactive); in [7], 0.956 (inactive). Further, the “fold change of Putrescine concentration” value in the test on Escherichia coli IAI1 [8] is 1.04 (inactive); in test [9], 1 (inactive). Also, the “fold change of Cadaverine concentration” value with Escherichia coli IAI1 [10] was 1.04 (inactive); in [11], 0.988 (inactive). Also, the “fold change of 2-Phenylethylamine concentration” value in [12] was 0.942 (inactive).
Take `N=C(N)N1CCc2ccccc2C1` [Debrisoquin sulfate] (20 µM): the growth in [1] was determined as 1.11; in the test with Escherichia coli IAI1 [2], 1; in test [3], 1.02; in [4] it was 1.13. Also, in test [5], the “fold change of Histamine concentration” value is 1.01 (inactive). For the same compound, the “fold change of Tryptamine concentration” value in test [6] was 1.03 (inactive); in test [7] it was 1.02 (inactive). Moreover, the “fold change of Putrescine concentration” value is 1.03 (inactive) in the test on Escherichia coli IAI1 [8] and 1 (inactive) in [9]. Also, the “fold change of Cadaverine concentration” value in the test with Escherichia coli IAI1 [10] was 0.999 (inactive); in [11] it was 0.993 (inactive). Moreover, the “fold change of 2-Phenylethylamine concentration” value in test [12] was 1.05 (inactive).
For `Cc1cccc(C)c1NC(=O)C1CCCCN1C` (centres undefined) [Mepivacaine hydrochloride] (20 µM), the growth in [1] worked out at 1.21; with Escherichia coli IAI1 [2], 1.02; in test [3], 1.08; in test [4], 0.946. Also, the “fold change of Histamine concentration” value in [5] was 0.905 (inactive). For the same compound, the “fold change of Tryptamine concentration” value in test [6] is 1.02 (inactive); in [7] it was 1.06 (inactive). Also, the figures for the “fold change of Putrescine concentration” value (in the test on Escherichia coli IAI1 [8]; in [9]) were 1 (inactive) and 0.977 (inactive), respectively. The “fold change of Cadaverine concentration” value was 1 (inactive) in the test on Escherichia coli IAI1 [10] and 1.01 (inactive) in test [11]. Also, in test [12], the “fold change of 2-Phenylethylamine concentration” value is 1.05 (inactive).
Regarding `CC(C)(C)c1ccc(C(O)CCCN2CCC(C(O)(c3ccccc3)c3ccccc3)CC2)cc1` (centres undefined) [Terfenadine] (20 µM), the growth stood at 1.21 in test [1], 1 in the test on Escherichia coli IAI1 [2], 1.09 in [3] and 1.21 in test [4]. In addition, the “fold change of Histamine concentration” value in test [5] was 0.886 (inactive). Further, the results for the “fold change of Tryptamine concentration” value in test [6] and in test [7] were 1.06 (inactive) and 0.754 (active), respectively. Besides, the entries for the “fold change of Putrescine concentration” value (in the test with Escherichia coli IAI1 [8]; in test [9]) were 1 (inactive) and 0.97 (inactive), respectively. For the same compound, the “fold change of Cadaverine concentration” value in the test with Escherichia coli IAI1 [10] is 1.05 (inactive); in [11], 1.01 (inactive). For the same compound, the “fold change of 2-Phenylethylamine concentration” value in test [12] was 0.815 (inactive).
As for `O=C1Nc2ccccc2C1(c1ccc(O)cc1)c1ccc(O)cc1` [Oxyphenisatin] (20 µM), the growth in test [1] is 1.19; with Escherichia coli IAI1 [2], 1.05; in test [3] it was 1; in test [4], 0.994. Moreover, the “fold change of Histamine concentration” value in test [5] was 1.03 (inactive). In addition, the “fold change of Tryptamine concentration” value was 0.982 (inactive) in [6] and 0.935 (inactive) in test [7]. Moreover, the figures for the “fold change of Putrescine concentration” value (in the test with Escherichia coli IAI1 [8]; in [9]) were 1.04 (inactive) and 1 (inactive), respectively. The “fold change of Cadaverine concentration” value in the test with Escherichia coli IAI1 [10] is 1.01 (inactive); in [11], 0.999 (inactive). The “fold change of 2-Phenylethylamine concentration” value in test [12] is 0.89 (inactive).
For `CC(=O)O[C@H]1C(=O)[C@@]2(C)[C@H]([C@H](OC(=O)c3ccccc3)[C@]3(O)C[C@H](OC(=O)[C@H](O)[C@@H](NC(=O)c4ccccc4)c4ccccc4)C(C)=C1C3(C)C)[C@]1(OC(C)=O)CO[C@@H]1C[C@@H]2O` [Paclitaxel] (20 µM), the growth is 1.04 in test [1], 1.03 with Escherichia coli IAI1 [2], 1.05 in test [3] and 0.944 in test [4]. For the same compound, the “fold change of Histamine concentration” value in test [5] was 0.885 (inactive). Besides, the “fold change of Tryptamine concentration” value in test [6] is 0.975 (inactive); in test [7], 1.08 (inactive). Moreover, the “fold change of Putrescine concentration” value with Escherichia coli IAI1 [8] is 1.04 (inactive); in [9], 0.969 (inactive). In addition, the “fold change of Cadaverine concentration” value (in the test on Escherichia coli IAI1 [10]; in test [11]) was 1.03 (inactive) throughout. For the same compound, the “fold change of 2-Phenylethylamine concentration” value in test [12] was 1.07 (inactive).
On to `OC[C@H]1O[C@@](CO)(O[C@H]2O[C@H](CO)[C@@H](O)[C@H](O)[C@H]2O)[C@@H](O)[C@@H]1O` [Sucrose] (50 µM), for which the growth in [1] is 1.08; in the test with Escherichia coli IAI1 [2], 0.938; in test [3], 1.09; in test [4], 1.12. Besides, in test [5], the “fold change of Histamine concentration” value is 0.917 (inactive). For the same compound, the “fold change of Tryptamine concentration” value was 1.07 (inactive) in test [6] and 1.08 (inactive) in test [7]. For the same compound, the “fold change of Putrescine concentration” value was 1 (inactive) with Escherichia coli IAI1 [8] and 0.977 (inactive) in [9]. Also, the “fold change of Cadaverine concentration” value in the test with Escherichia coli IAI1 [10] was 0.964 (inactive); in [11] it was 1.05 (inactive). Moreover, the “fold change of 2-Phenylethylamine concentration” value in test [12] was 1.12 (inactive).
Take `Cc1ccc(S(=O)(=O)NCl)cc1` [Chloramine-T hydrate] (20 µM): the growth worked out at 0.97 in [1], 0.978 with Escherichia coli IAI1 [2], 1.11 in [3] and 1.07 in test [4]. The “fold change of Histamine concentration” value in test [5] is 0.912 (inactive). Also, the results for the “fold change of Tryptamine concentration” value in [6] and in test [7] were 0.931 (inactive) and 0.992 (inactive), respectively. Besides, the “fold change of Putrescine concentration” value with Escherichia coli IAI1 [8] was 1.01 (inactive); in test [9] it was 1.03 (inactive). The “fold change of Cadaverine concentration” value in the test with Escherichia coli IAI1 [10] was 1.01 (inactive); in [11] it was 1.02 (inactive). Moreover, in test [12], the “fold change of 2-Phenylethylamine concentration” value was 0.935 (inactive).
`Cc1ccc2c(Cl)cc(Cl)c(O)c2n1` [Chlorquinaldol] (20 µM): the growth in [1] is 0.726; in the test with Escherichia coli IAI1 [2] it was 0.915; in [3] it was 0.929; in test [4] it was 0.448. The “fold change of Histamine concentration” value in test [5] is 1.12 (inactive). The “fold change of Tryptamine concentration” value in test [6] was 0.518 (active); in test [7], 0.33 (active). In addition, the “fold change of Putrescine concentration” value was 1.17 (inactive) in the test with Escherichia coli IAI1 [8] and 1.03 (inactive) in test [9]. Also, the “fold change of Cadaverine concentration” value with Escherichia coli IAI1 [10] was 1.32 (inactive); in [11], 0.978 (inactive). Also, in [12], the “fold change of 2-Phenylethylamine concentration” value is 0.332 (inactive).
In the case of `Cc1ccc(C(C)NC(=O)[C@@H](NC(=O)OC(C)C)C(C)C)cc1` (some centres undefined) (20 µM), the growth was 1.07 in test [1], 1.02 with Escherichia coli IAI1 [2], 1.04 in test [3] and 0.999 in [4]. In [5], the “fold change of Histamine concentration” value is 1.02 (inactive). Besides, the “fold change of Tryptamine concentration” value was 1.02 (inactive) in [6] and 1.03 (inactive) in [7]. The “fold change of Putrescine concentration” value in the test on Escherichia coli IAI1 [8] is 0.974 (inactive); in test [9] it was 1 (inactive). Further, the “fold change of Cadaverine concentration” value was 1.03 (inactive) with Escherichia coli IAI1 [10] and 1.02 (inactive) in test [11]. In addition, the “fold change of 2-Phenylethylamine concentration” value in test [12] was 1.07 (inactive).
Consider `CCC[C@H](N[C@@H](C)C(=O)N1[C@H](C(=O)O)C[C@@H]2CCCC[C@@H]21)C(=O)OCC` [Perindopril] (20 µM), for which the growth was determined as 0.997 in test [1], 1 in the test on Escherichia coli IAI1 [2], 1.05 in test [3] and 1.21 in test [4]. In addition, the “fold change of Histamine concentration” value in [5] was 0.997 (inactive). The “fold change of Tryptamine concentration” value was 0.965 (inactive) in test [6] and 1.02 (inactive) in [7]. In addition, the “fold change of Putrescine concentration” value was 0.914 (inactive) in the test with Escherichia coli IAI1 [8] and 1.03 (inactive) in test [9]. Besides, the “fold change of Cadaverine concentration” value in the test on Escherichia coli IAI1 [10] was 0.993 (inactive); in [11], 1.01 (inactive). The “fold change of 2-Phenylethylamine concentration” value in test [12] is 0.995 (inactive).
